From PubChem BioAssay AID504834 (National Center for Advancing Translational Sciences (NCATS), 2011)
Values joined by “and” are separate entries in the source; they are usually repeats but may differ in a detail not shown here. Equal entries are not always repeated. Screen size: about 320,000 compounds; about 22,000 (6.9%) were called active. Inconclusive results (about 27%) are left out. The call rests on the fitted dose curve; in most records, active means well fitted inhibition curve with a large enough effect; inconclusive means small, poorly fitted or top-dose-only effect, or another doubt; inactive means no such curve, though single readings can be large or run the other way. What follows is part of a selection rich in actives, with near analogues and random picks from the rest. Where a call stands in place of a potency, no number is given. More than one record can exist for a structure, and the calls need not agree.

assay: Primary qHTS for delayed death inhibitors of the malarial parasite plastid, 96 hour incubation; conditions: P. falciparum luciferase reporter growth; series mostly up to 28.7 µM
Summary of the method: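 Parasite growth measured via integrated firefly luciferase reporter in P. falciparum. Infected erythrocytes at 2% hematocrit, 0.05% parasitemia final were treated 96 hours at 37 C under 5% CO2, and luminescence was read.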
Potency means the concentration at half of the fitted maximal effect.

Structure (SMILES) | Potency
COc1ccc(-n2cc(CN(C)Cc3n[nH]c(=O)[nH]3)c(-c3cccc(F)c3)n2)cc1 | inactive
CN(CC(=O)NC(=O)Nc1ccccc1F)Cc1ccccc1 | inactive
CC1Cc2cc(/C(O)=C3\C(=O)C(=O)N(Cc4cccnc4)C3c3ccccc3F)ccc2O1 (centres undefined) | inactive
O=C1C(=O)N(CCCN2CCOCC2)C(c2ccc([N+](=O)[O-])cc2)/C1=C(\O)c1ccc2c(c1)OCCO2 (centres undefined) | inactive
COc1ccc(CCNC(=O)CCNS(=O)(=O)c2cc(Br)cnc2N)cc1OC | inactive
CC(C)OCCCNC(=O)CN1C(=O)/C(=C/c2ccccc2F)Oc2ccccc21 | inactive
Cc1cc(C(=O)NCCc2ccc(Cl)cc2)n(-c2ccccc2)n1 | inactive
CC1(C)CC(=O)C=C(c2ccc3ncccc3c2)C1 | inactive
O=C(Nc1ccccc1)N1CCN(C2c3ccccc3-c3ccccc32)CC1 | 2.62 µM (active)
CC[C@H](C)C(=O)N[C@H]1CCCN1C(=O)/C=C/c1ccccc1 | inactive
O=C(Nc1ccncc1)c1ccccc1[N+](=O)[O-] | inactive
O=C(Cn1cnc2ccccc2c1=O)Nc1cccc(S(=O)(=O)N2CCCCC2)c1 | inactive
CC(C)(C)N(Cc1ccccc1)C(=O)c1ccncc1 | inactive
Cc1ccccc1CCN(CC(=O)NC1CCCCC1)C(=O)c1csnn1 | 11.7 µM (active)
O=C(Nc1cccc(Cl)c1Cl)c1ccccc1NC(=O)C1CC=CCC1C(=O)O (centres undefined) | 14.7 µM (active)
CCC(CC)c1nnc(NC(=O)C2CCN(C(=O)c3ccco3)CC2)s1 | inactive
COc1cc2c(cc1OC)C(C(=O)Nc1cc(C)c(OC)c(C)c1)CC(=O)N2 (centres undefined) | inactive
CCN(CC)S(=O)(=O)c1ccc(N2CCOCC2)c(NC(=O)C(C)Oc2ccc(F)cc2)c1 (centres undefined) | 14.7 µM (active)
CN(C(=O)c1cccc([N+](=O)[O-])c1)c1ccccc1C(=O)NCc1ccccc1 | inactive
NNC(=O)c1cccc(COCC(F)(F)C(F)F)c1 | inactive
CC1CCCCC12NC(=O)N(CC(=O)Nc1ccc(S(=O)(=O)Nc3ncccn3)cc1)C2=O (centres undefined) | inactive
CN(C)c1ccc(/C=C2\CC3C4CC=C5CC(O)CCC5(C)C4CCC3(C)C2=O)cc1 (centres undefined) | 2.33 µM (active)
CCc1c(C)nc(N)n2c(SCC(=O)NC3CCCCC3)nnc12 | inactive
Cc1ccc(-c2nc3c(cnn3-c3ccccc3)c(=O)o2)cc1 | inactive
CCC(=O)N(CCc1ccccc1)Cc1cc2cc(C)ccc2[nH]c1=O | inactive
Cc1ccc(-c2nc(CS(=O)(=O)CC(=O)NCc3ccc4c(c3)OCO4)c(C)o2)cc1 | 14.7 µM (active)

Structure (SMILES) | Potency
NC(=O)C1CCCN(CC(=O)N2CCN(c3ccccc3)CC2)C1 (centres undefined) | inactive
Cc1ccc(S(=O)(=O)N2CCN(C(=O)c3ccc(-n4cncn4)c([N+](=O)[O-])c3)CC2)cc1 | inactive
O=C(CN1CCC(NC(=O)Nc2ccccc2)CC1)Nc1cccc([N+](=O)[O-])c1 | inactive
C[N+](C)(C)CCNC(=O)c1cc[n+](Cc2ccccc2)c(/C=N/O)c1 | inactive
Cc1ccc(NC(=O)/C(=C\c2ccccc2)NC(=O)c2ccco2)cc1 | inactive
CN(C)c1ccc(-c2nnc(-c3cccnc3)o2)cc1 | inactive
Cc1ccc(C(=O)N(CC(=O)NC2CCCC2)c2ccc(F)cc2)s1 | inactive
CC1CC(C)CN(S(=O)(=O)c2ccc(C(=O)NN3CCOCC3)cc2)C1 (centres undefined) | inactive
CC(C)(C)NC(=O)C(c1ccc(Cl)cc1)N(CCO)C(=O)c1snc(C(N)=O)c1N (centres undefined) | inactive
CCO[C@@H]1OC(C(=O)N2CCOCC2)=C[C@H](C)[C@H]1CCCO | inactive
CCCC[N+]1(C)C2CC(OC(=O)C(CO)c3ccccc3)CC1C1OC12 (centres undefined) | inactive and 1.2 µM (active)
CC(=O)c1ccccc1NC(=O)C1CC(=O)N(c2ccc3c(c2)OCCO3)C1 (centres undefined) | inactive
CC(CC(=O)N1CCN(c2ccccc2)CC1)c1ccccc1 (centres undefined) | inactive
O=C(Nc1cccc(NC(=O)c2ccccc2[N+](=O)[O-])c1)c1ccccc1Cl | inactive
CCN(CC)C(=O)CC1(c2ccccc2OC)CCOC(C(C)C)C1 (centres undefined) | 11.7 µM (active)
CC(=O)c1ccc(NC(=O)c2cc(-c3cccs3)on2)cc1 | inactive
COc1ccc(-c2nc(CCNC(=O)c3ccc(Br)o3)cs2)cc1 | 8.28 µM (active)
Cc1ccc(S(=O)(=O)NNC(=S)NC(C)(C)C)cc1 | inactive
COCCn1c(SCC(=O)Nc2nc(C)cs2)nnc1C(C)C | inactive
COc1cccc(NC(=O)c2nn(C34CC5CC(CC(C5)C3)C4)cc2[N+](=O)[O-])c1 | 8.28 µM (active)
Cc1ccc(-n2c(SCC(=O)NCc3ccc4c(c3)OCO4)nnc2-c2cccnc2)c(C)c1 | 9.28 µM (active)
COc1cccc(CC(=O)Nc2ccc(-c3csc(C)n3)cc2)c1 | inactive
Cc1ccc(Cn2c(C)c3cnn(CC(=O)NCc4ccccn4)c(=O)c3c2C)cc1 | inactive
Cn1c(C(=O)N2CCCC(C(=O)NCc3ccccc3)C2)cc2sccc21 (centres undefined) | inactive
C=CCOc1ccc(/C=C/C(=O)OCC(=O)NC2CCCCCC2)cc1 | inactive
CC1CCC2CCCCC2N1C(=O)c1cc([N+](=O)[O-])cc([N+](=O)[O-])c1 (centres undefined) | inactive

Structure (SMILES) | Potency
Cc1cccc(C(=O)NCCCN2CCCC2=O)c1 | inactive
Cc1nn(Cc2ccccc2)c(C)c1C(=O)NCCCN1CCCC1=O | inactive
COc1ccc(-c2nc3cc([N+](=O)[O-])ccc3o2)cc1OC | inactive
FC(F)(F)c1cccc(Cc2noc(CN3CCC(N4CCCCC4)CC3)n2)c1 | inactive
CCOC(=O)C(O)(c1ccc(N=Cc2ccccc2O)c(C)c1)C(F)(F)F (centres undefined) | inactive
Cc1ccc(N(C)C(=O)Oc2cccc3ccc(C)nc23)cc1 | 0.104 µM (active)
O=C(c1ccc(S(=O)(=O)N2CCCC2)cc1)N1CCN(c2ccccc2F)CC1 | 4.65 µM (active)
Cc1ccccc1NC(=S)N(CCCN1CCOCC1)Cc1cccs1 | 3.7 µM (active)
CC(=O)Nc1ccc(S(=O)(=O)Oc2ccc(Br)cc2C(=S)N2CCOCC2)cc1 | inactive
O=C(CCC(=O)n1ncc2ccccc21)NCc1ccccc1Cl | inactive
COCCNc1nnc(SCC(=O)NNC(=O)c2ccco2)s1 | inactive
COC(=O)c1[nH]c2ccccc2c1NC(=O)CN1CCCc2ccccc21 | 3.29 µM (active)
Cc1nnc(NC(=O)c2ccc3nccnc3c2)s1 | inactive
CC(C)OC(=O)c1ccc(COc2ccc3ccc(=O)oc3c2)o1 | inactive
CCO[C@@H]1OC(C(N)=O)=C[C@H](c2ccc(Br)cc2)[C@H]1CCCO | inactive
Cc1ccc(/C=N/NC(=O)CNC(=O)COc2ccccc2)o1 | inactive
S=C(NCc1ccc(Cl)cc1)NC12CC3CC(CC(C3)C1)C2 | 11.7 µM (active)
COC(=O)c1c(NC(=O)C(=O)N2CCCCC2)sc2c1CC(C)(C)OC2 | inactive
CN1CCN(C(=O)C(=O)c2cn(CC(=O)N3CCCC3)c3ccccc23)CC1 | inactive
CC(=O)OCc1cc2cc(C)ccc2[nH]c1=O | inactive
O=C(Cc1cccs1)Nc1ccc([N+](=O)[O-])cc1 | inactive
O=C1CSc2ccc(S(=O)(=O)NCc3ccccc3)cc2N1 | inactive
Cc1cc(NC(=O)CCC(=O)N(CC(=O)NCC2CCCO2)c2ccccc2)no1 (centres undefined) | inactive
Cn1cc([N+](=O)[O-])c(C(=O)Nc2ccc3c(c2)OCCO3)n1 | inactive
O=C(CN(C(=O)c1csnn1)c1ccc(Br)cc1)NC1CCCC1 | inactive
CC(=O)Nc1cccc(C(=O)OCN2C(=O)c3ccccc3C2=O)c1 | inactive

Structure (SMILES) | Potency
C=CCn1c(SCc2c(C(=O)OC)sc(N)c2C(=O)OC)nnc1-c1ccc(Cl)cc1 | 3.29 µM (active)
Cc1onc(-c2c(Cl)cccc2Cl)c1C(=O)NNC(=O)c1c(-c2c(Cl)cccc2Cl)noc1C | 8.28 µM (active)
CCOc1ccc2sc(NS(=O)(=O)c3ccc(N)cc3)nc2c1 | inactive
CCC(CC)NC(=O)/C=C/c1cccc([N+](=O)[O-])c1 | inactive
Cc1c(C)c(C)c(S(=O)(=O)NCCc2ccccn2)c(C)c1C | inactive
CCC1(CC)NC(=O)N(CC(=O)OCC(=O)c2cc(C)c(C)cc2C)C1=O | inactive
CC(C)(C)c1ccc(S(=O)(=O)N2CCN(C(=O)c3ccc4c(c3)C(=O)N(Cc3ccncc3)C4=O)CC2)cc1 | inactive
COc1cccc(/C=N/NC(=O)c2[nH]nc3c2CCc2ccccc2-3)c1O | inactive
COC(=O)C1(C)NC(c2ccccc2OC)C2C(=O)N(c3ccccc3)C(=O)C21 (centres undefined) | inactive
Cc1ccc2c(c1)N(CC(=O)NCC1CCCO1)C(=O)CO2 (centres undefined) | 7.38 µM (active)
COc1cc(C2NC(=O)NC(c3ccccc3)=C2C(C)=O)c(Br)cc1OCC(N)=O (centres undefined) | inactive
Cc1ccc(NS(=O)(=O)c2cc3c(cc2C)NC(=O)CO3)cc1 | inactive
COC(=O)c1cc(NC(=O)c2ccco2)ccc1N1CCOCC1 | inactive
COc1cccc(C(=O)NNC(=O)c2ccccc2Br)c1 | inactive
CCOc1ccc(C(=O)Nc2ccc(CN3CCOCC3)cc2)cc1Cl | inactive
CCN(CC(=O)NCc1ccc(Cl)cc1)C(=O)c1c(C)noc1C | inactive
CCn1c(SCC(=O)NC2CC2)nnc1-c1ccncc1 | inactive
CSC(=S)N/N=C/c1c[nH]c2ccccc12 | inactive
O=C(NC1CCCC1)C1CCN(C(=O)Nc2cccc(Cl)c2)CC1 | inactive
CCOC(=O)C1=C(c2ccccc2)NC(=O)NC1c1cc(OC)c(OC)cc1OC (centres undefined) | inactive
Cc1cccc(NC(=O)c2ccc3ccccc3n2)n1 | inactive
COc1ccc(S(=O)(=O)NCCc2cc3ccc(C)c(C)c3[nH]c2=O)cc1 | 8.28 µM (active)
Cc1ccc(NC(=O)Cn2nnc(C(=O)NCc3ccco3)c2N)c(C)c1 | inactive
Cc1ccc(-c2cn(S(=O)(=O)c3cccc([N+](=O)[O-])c3)nc2N)cc1 | 6.57 µM (active)
CN(CC(=O)Nc1ccc(N2CCOCC2)cc1)CC(=O)Nc1ccccc1[N+](=O)[O-] | inactive
Cc1ccc2[nH]c(=O)c(CN(CC3COCCO3)C(=O)Nc3ccccc3C)cc2c1 (centres undefined) | 0.465 µM (active)
